High-throughput results: PubChem, The Scripps Research Institute Molecular Screening Center
Shown are actives, neighbours in structure and some others; about 3.5% of the full set was active somewhere.
FBW7 activator = activators of human E3 ligase FBW7. Q969H0. AlphaScreen FBW7–phospho-cyclin E peptide binding, activator screen. normalized activity (activation), % at 26.1 µM. hit rate 0.13% among 650,000. AID 1259310; in the data active means normalized activity above about 1.9%;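 further: purified mutant Fbw7 with reduced substrate affinity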
MITF inh = inhibitors of human MITF. O75030. AlphaScreen MITF homodimerization, bead proximity signal. inhibition, % at 2.6 µM. hit rate 0.91% among 650,000; in the data active means inhibition above about 50%;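 further: 0% = vehicle wells with protein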
TEAD-YAP block = TEAD-YAP interaction inhibition. HEK-TIYL cells, TEAD-Gal4/YAP UAS-luciferase luminescence. inhibition, % at 9.12 µM. hit rate 1.4% among 640,000; in the data active means inhibition above about 32%;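 further: 0% = median of test compound wells and 100% = reference inhibitor wells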
GPR151 activ = activators of human GPR151; Q8TDV0; PathHunter beta-arrestin GPR151 cells, luminescence; activation, % at 11.2 µM; hit rate 1% among 650,000; AID 1508602; in the data active means activation above about 4.9%;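 further: 0% = median of compound wells and 100% = cells with positive control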
Target sequence (Q8TDV0 whole entry, looked up): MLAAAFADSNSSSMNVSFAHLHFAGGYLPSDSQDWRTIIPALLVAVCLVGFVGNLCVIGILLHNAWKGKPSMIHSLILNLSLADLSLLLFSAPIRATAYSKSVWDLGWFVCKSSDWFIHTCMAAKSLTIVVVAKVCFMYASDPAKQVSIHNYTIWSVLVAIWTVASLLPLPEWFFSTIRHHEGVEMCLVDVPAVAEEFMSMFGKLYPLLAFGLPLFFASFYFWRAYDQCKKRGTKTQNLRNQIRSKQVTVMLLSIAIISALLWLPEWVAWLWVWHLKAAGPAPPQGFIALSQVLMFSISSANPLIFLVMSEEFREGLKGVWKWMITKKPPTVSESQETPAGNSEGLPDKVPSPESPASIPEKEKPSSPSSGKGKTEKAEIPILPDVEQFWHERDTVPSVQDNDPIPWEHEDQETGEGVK
* = called active by the depositor.

SMILES	FBW7 activator	MITF inh	TEAD-YAP block	GPR151 activ
CNC(=O)/C(C#N)=C/c1ccc(-c2ccc(Cl)c(Cl)c2)o1	1.9*	8.6	-5.4	0.2
COc1cccc(CN(CCCN(C)C)C(=O)Nc2ccc(-c3cn[nH]c3)cc2)c1	0.1	62.0*	1.5	-0.6
c1cc(Nc2ccc3nc[nH]c3c2)cc(Nc2ccc(N3CCOCC3)cc2)n1	-0.2	23.8	0.9	0.8
O=C(CCc1ccccc1)NC(c1ccc2c(c1)OCO2)c1ccc2cccnc2c1O (configuration not stated)	-0.6	15.8	82.8*	-0.6
Cc1c(NC(=O)c2cc(-c3ccccc3)nc3ccccc23)c(=O)n(-c2ccccc2)n1C	0.0	-3.0	33.1*	0.2
c1ccc(Nc2ncn(-c3ccnc(Nc4ccc(N5CCOCC5)cc4)c3)n2)cc1	0.0	5.4	37.1*	0.2
O=C1CCCN1CCn1cnc2c(NCc3ccccc3)nc(NCc3cccnc3)nc21	0.5	4.0	0.0	-2.0
Cc1ccc(C(=O)Oc2ccc(-c3nc4ccc(C)cc4s3)cc2)cc1	0.0	-5.1	38.6*	-1.0
O=[N+]([O-])c1ccccc1S(=O)(=O)N1CCN(Cc2cccc(Br)c2)CC1	-0.1	21.5	-3.8	1.5
Oc1ccccc1CNCc1ccccn1	-0.6	76.5*	-4.6	-0.3
Cc1ccc(-c2csc(NC(=O)c3ccc(S(=O)(=O)N(C)C)cc3)n2)c(C)c1	0.1	2.7	35.3*	2.6
CCn1c(C(O)c2cc(OC)c(OC)c(OC)c2)nc2ccccc21 (configuration not stated)	2.3*	15.6	8.9	-0.2
CC(=O)Nc1ccc(NC(=O)CN(c2ccc(C(C)C)cc2)S(C)(=O)=O)cc1	0.2	-13.7	-46.7	-1.2
O=C(O)c1cc(N=Cc2c(O)n(Cc3ccco3)c(=O)[nH]c2=O)ccc1Cl	-0.2	76.2*	5.1	-0.4
COc1cccc(C(=O)/C=C/Nc2ccc(F)cc2F)c1	0.2	9.0	71.0*	-4.2
COC(=O)c1c(NC(=O)c2ccco2)sc(C(=O)Nc2ccc(C)cc2)c1C	0.0	-3.9	34.0*	-0.4
Oc1ccc(O)c(CN2CCCCCC2)c1	-0.7	82.2*	-1.9	-0.9
CCC(=O)N1CCc2cc(-c3nc(NC(C)=O)sc3C)ccc21	0.1	7.3	80.0*	0.6
COc1ccccc1CNS(=O)(=O)c1ccc(Oc2ccc(S(=O)(=O)NCc3ccccc3OC)cc2)cc1	0.0	0.2	43.3*	0.3
CCN(CC(=O)N1CCC(C)CC1)S(=O)(=O)c1ccc2ccccc2c1	1.2	0.2	-1.9	1.6
COc1ccccc1/C=N/NC(=O)C(=O)Nc1ccccc1OC	0.2	2.8	0.8	-1.5
COc1ccc2occ(C(=O)c3oc4ccc(Cl)cc4c3N)c2c1	0.0	-10.1	57.0*	-0.8
Cc1nc(SC2CC(=O)N(c3ccccc3)C2=O)c(C#N)c(C)c1C (configuration not stated)	1.2	12.4	57.4*	0.8
Cn1ncc2cc(Nc3nccc(-c4cncc(N5CCOCC5)c4)n3)ccc21	-0.2	-0.1	68.7*	0.2
CCOc1ccc(C(=O)C2CCN(Cc3nnnn3Cc3cccs3)CC2)cc1	0.9	6.2	9.5	2.3
SMILES	FBW7 activator	MITF inh	TEAD-YAP block	GPR151 activ
Cc1ccc(OCCN2CCNCC2)c([N+](=O)[O-])c1	-0.1	50.2	-19.6	0.4
COc1ccc(COC(=O)C2=C(C)NC(=O)CC2c2ccccc2C(F)(F)F)cc1 (configuration not stated)	0.5	6.5	-6.1	1.1
O=c1c2c(nc3cc(-c4ccco4)[nH]n13)CCS2	-0.2	88.8*	-29.2	-2.0
Cc1ccc(S(=O)(=O)N(C)c2ccc(C(=O)N3CCCCC3)cc2)cc1	0.0	3.7	12.9	1.1
O=C(c1ccc2c(=O)n(Cc3ccc(Cl)cc3)c(=S)[nH]c2c1)N1CCN(c2ncccn2)CC1	0.0	-2.4	-1.9	-0.5
CCCNCC(O)COC(c1ccccc1)c1ccccc1 (configuration not stated)	-0.3	16.9	-0.9	0.7
CSc1nnc2c(n1)OC(c1ccco1)N(C(=O)c1ccccc1)c1ccccc1-2 (configuration not stated)	-0.1	-0.6	52.8*	-0.9
O=C(O)CCNc1nc2ccccc2s1	0.1	1.2	42.3*	0.0
CCN(Cc1ccccc1)S(=O)(=O)c1cc(C(=O)Nc2cccc(Cl)c2)ccc1F	0.5	6.6	58.3*	0.9
O=C(Cn1ncn2nc(-c3cccs3)cc2c1=O)NC1CCCc2ccccc21 (configuration not stated)	0.1	6.3	2.0	0.9
